# The supplement of paper PMC8728848
# This is one part of a sample in which the strongest signals are shown more often than they occur.
# B1: PX9961V-pdi-562-26-562 (Parabacteroides distasonis) (protein)
# chain: EIFSEITTDNYYQNSNNIYAALVNNYAKAFSTGWSDARYFLQEVTADQLMIPTRGKHGYNGGEYVRLHEHKWTVEENFVYNGWAAPFQGIALCNNTLSDFENLDFSTFKLTEETKNEYIAELRALRVWNYMFLIDFFRHVPIVTDIEEVKAQSTPLEVFNFMESELLAILPDLPKNRGVSRFDQAGVASILVRLYLNAEKWIGISKYDECEQMAQAILDGKYGEYSIDPDYRGPFRSGINGYRSKENIMEFAIKKNYFEASWLYNMWMHYQDRYSLDNDWQGWNGGNLAPSRDLYGNLYQDKLGMPFEKFPDGDIRKKAFRVISNDGDYEGFFLMGTQYKFDYEKGYGFTDEVITGTEEYNGKPLVYVDQVGRFSEGETGLAKGSHVIYGEENTGYRLIKFPWLPQSKDLFQMNSIPEIRLAEIYYSLAECKYRSGDKIGAARLLDVVRKRYYKAEDWSKFSYESNISKLTDDEFVDELGREFIGERHRRIDLIRWNRFSEGAWWDKTPDATNQDVFPIPYRALNANPLLKQTTAGF
# Tests used:
# Test in all cases: glycan array binding signal (z-score within array); higher = stronger binding
# Conditions in all cases: glycan notation: IUPAC condensed, linker removed
# [1] = target: Fuc(a1-2)Gal(b1-3)GlcNAc(b1-3)GalNAc
# Procedure, shortened: (§1)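 Arrays were curated from the Consortium for Functional Glycomics database, 3228 in total, and kept only where the protein sequence was available. Binding is expressed as a within-array Z-score. This score was averaged across arrays of the same protein sequence at different concentrations or buffers and across linkers, and negative values can be read as non-binding.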
# [2] = target: Fuc(a1-2)Gal(b1-3)GlcNAc(b1-3)[Fuc(a1-2)Gal(b1-3)GlcNAc(b1-6)]GalNAc
# Procedure, shortened: as §1
# [3] = target: Fuc(a1-2)Gal(b1-4)GlcNAc(b1-2)[Fuc(a1-2)Gal(b1-4)GlcNAc(b1-4)]Man(a1-3)[Fuc(a1-2)Gal(b1-4)GlcNAc(b1-2)Man(a1-6)]Man(b1-4)GlcNAc(b1-4)GlcNAc
# Procedure, shortened: as §1
# [4] = target: Fuc(a1-2)Gal(b1-4)[Fuc(a1-3)]GlcNAc(b1-2)[Fuc(a1-2)Gal(b1-4)[Fuc(a1-3)]GlcNAc(b1-4)]Man(a1-3)[Fuc(a1-2)Gal(b1-4)[Fuc(a1-3)]GlcNAc(b1-2)Man(a1-6)]Man(b1-4)GlcNAc(b1-4)GlcNAc
# Procedure, shortened: as §1
# [5] = target: Fuc(a1-2)[Gal(a1-3)]Gal(b1-3)GlcNAc(b1-2)Man(a1-3)[Fuc(a1-2)[Gal(a1-3)]Gal(b1-3)GlcNAc(b1-2)Man(a1-6)]Man(b1-4)GlcNAc(b1-4)GlcNAc
# Procedure, shortened: as §1
# [6] = target: Fuc(a1-2)[Gal(a1-3)]Gal(b1-4)Glc
# Procedure, shortened: as §1
# [7] = target: Fuc(a1-2)[Gal(a1-3)]Gal(b1-4)GlcNAc(b1-2)Man
# Procedure, shortened: as §1
# [8] = target: Fuc(a1-2)[Gal(a1-3)]Gal(b1-4)GlcNAc(b1-2)Man(a1-3)[Fuc(a1-2)[Gal(a1-3)]Gal(b1-4)GlcNAc(b1-2)Man(a1-6)]Man(b1-4)GlcNAc(b1-4)GlcNAc
# Procedure, shortened: as §1
# [9] = target: Fuc(a1-2)[GalNAc(a1-3)]Gal(b1-3)GlcNAc(b1-2)Man(a1-3)[Fuc(a1-2)[GalNAc(a1-3)]Gal(b1-3)GlcNAc(b1-2)Man(a1-6)]Man(b1-4)GlcNAc(b1-4)GlcNAc
# Procedure, shortened: as §1
# [10] = target: Fuc(a1-2)[GalNAc(a1-3)]Gal(b1-4)GlcNAc(b1-2)Man(a1-3)[Fuc(a1-2)[GalNAc(a1-3)]Gal(b1-4)GlcNAc(b1-2)Man(a1-6)]Man(b1-4)GlcNAc(b1-4)GlcNAc
# Procedure, shortened: as §1
# [11] = target: Fuc(a1-2)[GalNAc(a1-3)]Gal(b1-4)[Fuc(a1-3)]GlcNAc
# Procedure, shortened: as §1
# [12] = target: Fuc(a1-2)[GalNAc(a1-3)]Gal(b1-4)[Fuc(a1-3)]GlcNAc(b1-3)GalNAc
# Procedure, shortened: as §1
# [13] = target: Fuc(a1-3)GlcNAc
# Procedure, shortened: as §1
# [14] = target: Fuc(a1-3)[Gal(b1-4)]GlcNAc6S
# Procedure, shortened: as §1
# [15] = target: Fuc(a1-4)GlcNAc
# Procedure, shortened: as §1
# [16] = target: Fuc(b1-3)GlcNAc
# Procedure, shortened: as §1
# [17] = target: Gal(a1-3)Gal
# Procedure, shortened: as §1
# [18] = target: Gal(a1-3)Gal(b1-3)GlcNAc(b1-2)Man(a1-3)[Gal(a1-3)Gal(b1-3)GlcNAc(b1-2)Man(a1-6)]Man(b1-4)GlcNAc(b1-4)GlcNAc
# Procedure, shortened: as §1
# [19] = target: Gal(a1-3)Gal(b1-3)[Fuc(a1-4)]GlcNAc(b1-2)Man(a1-3)[Gal(a1-3)Gal(b1-3)[Fuc(a1-4)]GlcNAc(b1-2)Man(a1-6)]Man(b1-4)GlcNAc(b1-4)GlcNAc
# Procedure, shortened: as §1
# [20] = target: Gal(a1-3)Gal(b1-4)GlcNAc
# Procedure, shortened: as §1
# [21] = target: Gal(a1-4)Gal(b1-4)Glc
# Procedure, shortened: as §1
# [22] = target: Gal(b1-3)GalNAc
# Procedure, shortened: as §1
# [23] = target: Gal(b1-3)GlcNAc(b1-2)Man(a1-3)[Gal(b1-3)GlcNAc(b1-2)Man(a1-6)]Man(b1-4)GlcNAc(b1-4)[Fuc(a1-6)]GlcNAc
# Procedure, shortened: as §1
# [24] = target: Gal(b1-3)GlcNAc(b1-3)Gal(b1-4)GlcNAc(b1-3)Gal(b1-4)GlcNAc(b1-2)[Gal(b1-3)GlcNAc(b1-3)Gal(b1-4)GlcNAc(b1-3)Gal(b1-4)GlcNAc(b1-6)]Man(a1-6)[Gal(b1-3)GlcNAc(b1-3)Gal(b1-4)GlcNAc(b1-3)Gal(b1-4)GlcNAc(b1-2)Man(a1-3)]Man(b1-4)GlcNAc(b1-4)[Fuc(a1-6)]GlcNAc
# Procedure, shortened: as §1
# [25] = target: Gal(b1-3)[Fuc(a1-4)]GlcNAc(b1-6)GalNAc
# Procedure, shortened: as §1
# [26] = target: Gal(b1-4)GlcNAc(b1-3)Gal(b1-4)GlcNAc(b1-2)Man(a1-3)[Gal(b1-4)GlcNAc(b1-3)Gal(b1-4)GlcNAc(b1-2)Man(a1-6)]Man(b1-4)GlcNAc(b1-4)[Fuc(a1-6)]GlcNAc
# Procedure, shortened: as §1
# [27] = target: Gal(b1-4)GlcNAc(b1-3)Gal(b1-4)GlcNAc(b1-2)[Gal(b1-4)GlcNAc(b1-3)Gal(b1-4)GlcNAc(b1-6)]Man(a1-6)[Gal(b1-4)GlcNAc(b1-3)Gal(b1-4)GlcNAc(b1-2)Man(a1-3)]Man(b1-4)GlcNAc(b1-4)GlcNAc
# Procedure, shortened: as §1
# [28] = target: Gal(b1-4)GlcNAc(b1-3)Gal(b1-4)GlcNAc(b1-3)Gal(b1-4)GlcNAc(b1-2)Man(a1-3)[Gal(b1-4)GlcNAc(b1-3)Gal(b1-4)GlcNAc(b1-3)Gal(b1-4)GlcNAc(b1-2)Man(a1-6)]Man(b1-4)GlcNAc(b1-4)GlcNAc
# Procedure, shortened: as §1
binder,measurement,setting,value
B1,glycan array binding signal (z-score),[1],-0.58
same,glycan array binding signal (z-score),[2],2.04
same,glycan array binding signal (z-score),[3],-0.54
same,glycan array binding signal (z-score),[4],-0.424
same,glycan array binding signal (z-score),[5],-0.108
same,glycan array binding signal (z-score),[6],-0.228
same,glycan array binding signal (z-score),[7],-0.182
same,glycan array binding signal (z-score),[8],3.45
same,glycan array binding signal (z-score),[9],-0.21
same,glycan array binding signal (z-score),[10],4.28
same,glycan array binding signal (z-score),[11],-0.369
same,glycan array binding signal (z-score),[12],7.22
same,glycan array binding signal (z-score),[13],-0.508
same,glycan array binding signal (z-score),[14],0.861
same,glycan array binding signal (z-score),[15],-0.596
same,glycan array binding signal (z-score),[16],-0.328
same,glycan array binding signal (z-score),[17],0
same,glycan array binding signal (z-score),[18],2.03
same,glycan array binding signal (z-score),[19],3.94
same,glycan array binding signal (z-score),[20],0.068
same,glycan array binding signal (z-score),[21],-0.099
same,glycan array binding signal (z-score),[22],-0.185
same,glycan array binding signal (z-score),[23],5.1
same,glycan array binding signal (z-score),[24],4.46
same,glycan array binding signal (z-score),[25],6.13
same,glycan array binding signal (z-score),[26],4.04
same,glycan array binding signal (z-score),[27],4.58
same,glycan array binding signal (z-score),[28],4.36
